Assay results: ChEMBL document CHEMBL1961873, “Compounds: GSK PKIS; Assays: Nanosyn kinase panel” (2012)
“And” between values parts separate entries of the source, which are not always exact repeats. Equal values may be shown once.

How the values were obtained:
[1] = biological target: Sphingosine kinase 1 (Homo sapiens) (UniProt Q9NYA1); details: at 1 µM;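 also: mean SPHK1 inhibition value reported from the GSK PKIS kinase panel screen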
[2] = biological target: T1, Sphingosine kinase 2 (Homo sapiens) (UniProt Q9NRA0); details: at 0.1 µM
T1 sequence (whole entry): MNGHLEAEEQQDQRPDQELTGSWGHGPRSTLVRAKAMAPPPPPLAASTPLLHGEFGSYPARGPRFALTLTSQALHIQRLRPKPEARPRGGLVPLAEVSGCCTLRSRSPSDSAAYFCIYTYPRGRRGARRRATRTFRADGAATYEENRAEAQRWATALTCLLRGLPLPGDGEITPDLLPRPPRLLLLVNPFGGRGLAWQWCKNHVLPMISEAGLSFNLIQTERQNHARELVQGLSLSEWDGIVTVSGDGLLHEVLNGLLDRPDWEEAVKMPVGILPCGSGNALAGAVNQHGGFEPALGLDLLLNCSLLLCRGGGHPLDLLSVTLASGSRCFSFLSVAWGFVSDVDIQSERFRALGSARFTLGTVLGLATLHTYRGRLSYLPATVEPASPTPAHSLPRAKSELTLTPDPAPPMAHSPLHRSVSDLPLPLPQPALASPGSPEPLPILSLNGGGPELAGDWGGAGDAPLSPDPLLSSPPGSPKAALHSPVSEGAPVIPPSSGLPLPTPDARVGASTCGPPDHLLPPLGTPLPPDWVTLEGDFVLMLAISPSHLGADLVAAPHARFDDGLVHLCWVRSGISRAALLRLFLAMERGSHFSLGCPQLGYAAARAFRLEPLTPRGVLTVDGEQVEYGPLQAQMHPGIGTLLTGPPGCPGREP

[3] = biological target: T1, Sphingosine kinase 2 (Homo sapiens); details: at 1 µM
[4] = biological target: Casein kinase II subunit alpha (Homo sapiens) (UniProt P68400); details: at 0.1 µM
Chain of Casein kinase II subunit alpha (Homo sapiens) (P68400 whole entry, looked up): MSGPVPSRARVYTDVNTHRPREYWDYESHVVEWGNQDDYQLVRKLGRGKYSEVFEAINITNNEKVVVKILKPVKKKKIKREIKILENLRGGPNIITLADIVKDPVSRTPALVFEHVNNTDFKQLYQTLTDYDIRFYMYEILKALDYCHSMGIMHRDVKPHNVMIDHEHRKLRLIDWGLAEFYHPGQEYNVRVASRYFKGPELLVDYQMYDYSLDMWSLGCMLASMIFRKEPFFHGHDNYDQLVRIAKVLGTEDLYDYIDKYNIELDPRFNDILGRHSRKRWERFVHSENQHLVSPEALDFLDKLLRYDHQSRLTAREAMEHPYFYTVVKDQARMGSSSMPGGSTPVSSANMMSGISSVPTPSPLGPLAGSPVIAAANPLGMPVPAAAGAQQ

[5] = biological target: Casein kinase II subunit alpha (Homo sapiens) (UniProt P68400); details: at 1 µM
[6] = biological target: T2, Inhibitor of nuclear factor kappa-B kinase subunit alpha (Homo sapiens) (UniProt O15111); details: at 0.1 µM
T2 sequence (whole entry): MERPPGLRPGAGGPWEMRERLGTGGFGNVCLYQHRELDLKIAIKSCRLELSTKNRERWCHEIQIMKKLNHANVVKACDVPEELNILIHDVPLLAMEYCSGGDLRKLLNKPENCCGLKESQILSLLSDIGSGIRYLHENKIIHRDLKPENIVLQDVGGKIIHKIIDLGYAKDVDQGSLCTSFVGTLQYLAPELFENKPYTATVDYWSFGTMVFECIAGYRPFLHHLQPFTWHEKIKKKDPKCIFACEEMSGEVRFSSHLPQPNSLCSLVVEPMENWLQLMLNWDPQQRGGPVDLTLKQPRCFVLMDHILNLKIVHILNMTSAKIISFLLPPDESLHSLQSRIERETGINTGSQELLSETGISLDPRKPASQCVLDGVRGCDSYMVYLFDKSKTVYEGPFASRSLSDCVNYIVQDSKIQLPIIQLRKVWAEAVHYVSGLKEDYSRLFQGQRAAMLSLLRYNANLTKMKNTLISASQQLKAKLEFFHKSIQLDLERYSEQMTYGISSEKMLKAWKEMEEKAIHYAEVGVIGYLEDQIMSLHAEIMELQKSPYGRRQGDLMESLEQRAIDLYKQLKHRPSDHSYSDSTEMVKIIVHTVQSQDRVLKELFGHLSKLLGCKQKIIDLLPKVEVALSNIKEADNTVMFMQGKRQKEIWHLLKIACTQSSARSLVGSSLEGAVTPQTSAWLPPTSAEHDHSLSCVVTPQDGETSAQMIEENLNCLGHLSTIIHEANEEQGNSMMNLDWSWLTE

[7] = biological target: T2, Inhibitor of nuclear factor kappa-B kinase subunit alpha (Homo sapiens); details: at 1 µM
[8] = biological target: T3, Inhibitor of nuclear factor kappa-B kinase subunit beta (Homo sapiens) (UniProt O14920); details: at 0.1 µM
T3 sequence (whole entry): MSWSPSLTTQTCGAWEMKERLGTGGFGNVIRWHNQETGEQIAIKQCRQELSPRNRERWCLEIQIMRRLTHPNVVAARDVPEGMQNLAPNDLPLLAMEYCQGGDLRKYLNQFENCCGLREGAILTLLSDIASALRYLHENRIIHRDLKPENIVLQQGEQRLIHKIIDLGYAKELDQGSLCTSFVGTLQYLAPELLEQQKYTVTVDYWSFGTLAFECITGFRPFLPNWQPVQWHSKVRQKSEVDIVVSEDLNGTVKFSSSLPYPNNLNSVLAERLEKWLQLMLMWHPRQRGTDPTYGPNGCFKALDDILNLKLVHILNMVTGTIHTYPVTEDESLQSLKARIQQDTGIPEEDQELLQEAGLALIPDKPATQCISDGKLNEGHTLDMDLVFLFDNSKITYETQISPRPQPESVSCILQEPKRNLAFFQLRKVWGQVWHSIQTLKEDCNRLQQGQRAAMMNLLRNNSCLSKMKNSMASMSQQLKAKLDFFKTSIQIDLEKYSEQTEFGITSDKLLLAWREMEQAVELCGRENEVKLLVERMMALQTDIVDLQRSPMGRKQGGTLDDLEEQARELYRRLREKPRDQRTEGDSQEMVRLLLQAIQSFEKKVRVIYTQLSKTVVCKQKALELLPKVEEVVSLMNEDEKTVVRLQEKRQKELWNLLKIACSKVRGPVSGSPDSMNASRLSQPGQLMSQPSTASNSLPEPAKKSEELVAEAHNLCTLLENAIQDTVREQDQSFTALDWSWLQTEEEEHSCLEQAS

[9] = biological target: T3, Inhibitor of nuclear factor kappa-B kinase subunit beta (Homo sapiens); details: at 1 µM
[10] = biological target: T4, Inhibitor of nuclear factor kappa-B kinase subunit epsilon (Homo sapiens) (UniProt Q14164); details: at 0.1 µM;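 also: mean inhibition of IKKε reported, from the GSK PKIS dataset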
T4 sequence (whole entry): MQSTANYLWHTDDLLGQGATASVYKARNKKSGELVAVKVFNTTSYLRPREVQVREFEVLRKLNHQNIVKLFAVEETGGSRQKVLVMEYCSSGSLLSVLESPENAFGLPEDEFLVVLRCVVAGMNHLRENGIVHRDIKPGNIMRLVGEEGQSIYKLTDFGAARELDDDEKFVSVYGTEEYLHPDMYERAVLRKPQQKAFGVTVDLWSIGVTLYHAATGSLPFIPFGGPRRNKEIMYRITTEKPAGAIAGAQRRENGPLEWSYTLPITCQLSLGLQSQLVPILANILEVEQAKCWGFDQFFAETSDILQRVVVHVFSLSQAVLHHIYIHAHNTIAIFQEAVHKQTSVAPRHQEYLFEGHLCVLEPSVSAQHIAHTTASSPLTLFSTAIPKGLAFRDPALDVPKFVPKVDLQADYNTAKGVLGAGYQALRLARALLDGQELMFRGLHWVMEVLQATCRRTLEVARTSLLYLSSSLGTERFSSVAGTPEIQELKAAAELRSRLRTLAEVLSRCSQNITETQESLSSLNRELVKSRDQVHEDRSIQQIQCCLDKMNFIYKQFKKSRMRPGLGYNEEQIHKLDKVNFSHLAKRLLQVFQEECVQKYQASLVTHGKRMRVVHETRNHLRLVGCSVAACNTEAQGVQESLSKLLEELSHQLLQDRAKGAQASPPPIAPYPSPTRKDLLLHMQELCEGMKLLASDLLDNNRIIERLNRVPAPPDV

Chain of Sphingosine kinase 1 (Homo sapiens) (Q9NYA1 whole entry): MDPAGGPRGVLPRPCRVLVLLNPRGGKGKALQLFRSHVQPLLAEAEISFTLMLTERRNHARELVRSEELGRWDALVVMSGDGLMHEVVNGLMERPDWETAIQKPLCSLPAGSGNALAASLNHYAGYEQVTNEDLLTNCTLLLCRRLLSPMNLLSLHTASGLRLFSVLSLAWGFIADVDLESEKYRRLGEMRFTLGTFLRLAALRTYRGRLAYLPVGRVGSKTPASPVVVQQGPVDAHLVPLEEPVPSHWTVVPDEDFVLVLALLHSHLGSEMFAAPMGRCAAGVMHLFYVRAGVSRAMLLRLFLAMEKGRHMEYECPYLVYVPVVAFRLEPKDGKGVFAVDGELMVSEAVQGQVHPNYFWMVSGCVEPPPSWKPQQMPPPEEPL

SMILES | inhibition [1] | inhibition [2] | inhibition [3] | inhibition [4] | inhibition [5] | inhibition [6] | inhibition [7] | inhibition [8] | inhibition [9] | inhibition [10]
COc1cc(N2CCN(C(C)C)CC2)ccc1Nc1nc(Nc2cccc3ncccc23)c2cc[nH]c2n1 | -2% | 0% | -0.78% | 1.04% | 1.8% | 4.1% | -3.72% | 1.05% | -2.01% | -1.3%
CN1CCC(C(=O)Nc2n[nH]c3nc(-c4ccc(O)cc4)c(Br)cc23)CC1 | 0.24% and -1.35% | 0.67% and 1.32% | 1.49% and 0% | 6.41% and 0.96% | 13.3% and 1.03% | 1.72% and -1.22% | -1.54% and 2.39% | 6.9% and 3.32% | 12.8% and 4.3% | 8.54% and 3.19%
COc1ccc(Nc2ncc(-c3ccccc3)o2)cc1OC | 2.47% | -0.42% | -0.4% | 1.03% | 6.83% | 5.31% | 3.86% | 3.33% | 4.83% | 2.76%
Cc1c2ccc(N(C)c3ccnc(Nc4cccc(S(N)(=O)=O)c4)n3)cc2nn1C | 1.41% | -0.17% | 0% | 0.52% | 0.25% | 7.99% | 3.93% | 5.79% | 5.44% | 4.78%
CCN1CCC(C(=O)Nc2n[nH]c3nnc(-c4cccc(F)c4F)cc23)CC1 | 4.91% | -2.69% | -1.5% | 5.2% | -0.24% | -3.04% | 3.59% | -4.76% | -2.63% | -2.1%
COc1cccc(-n2ncc3c(N/N=C/c4ccc(C(=O)NCCN(C)C)cc4)ncnc32)c1 | 0.56% | 0.23% | 1.39% | 31% | 62.2% | 1.29% | 4.43% | 1.09% | 0.86% | -1.79%
Cc1cc(O)cc(C)c1/C=C/c1cncc(C(N)=O)c1 | -2.84% | 0.32% | 0.47% | 2% | 1.41% | 7.66% | 1.26% | 1.7% | 1.13% | 1.74%
CN(C)CCNC(=O)Nc1ccc(N(C)c2ccnc(Nc3ccc(CS(C)(=O)=O)cc3)n2)cc1 | -1.23% | -0.06% | 2.33% | 2.94% | 0.31% | 2.05% | 0.39% | 7.67% | 1.94% | 3.33%
O=C(Nc1n[nH]c2nnc(-c3cccnc3)cc12)C1CC1 | -2.26% | -0.36% | -1.77% | 3.14% | 5.42% | 0.84% | -0.73% | 1.55% | 1.04% | -2.46%
O=C(O[C@H]1CN[C@H](C#Cc2cc3ncnc(Nc4ccc(OCc5cccc(F)c5)c(Cl)c4)c3s2)C1)N1CCOCC1 | -2.17% | 0.46% | -2.18% | 4.85% | 11.5% | 6.35% | 6.72% | 8.43% | 11.1% | 8.36%
c1ccc(-c2n[nH]cc2-c2ccnc(-c3ccc(OCCn4ccnc4)cc3)c2)nc1 | -1.64% | -0.27% | 0.04% | 1.26% | 2.53% | 4.99% | 3.64% | 0.37% | -0.43% | 0.86%
COC(=O)Nc1nc2ccc(Oc3ccc(NC(=O)Nc4cc(C(F)(F)F)ccc4F)cc3)cc2s1 | -3.33% | 0.51% | -0.44% | -0.3% | 1.75% | 4.91% | -0.96% | 3.58% | -1.14% | -0.11%
c1cnn2ncc(-c3ccnc(NCCCN4CCOCC4)n3)c2c1 | -3.67% | 2.35% | 0% | 1.83% | 4.66% | 8.06% | 9.01% | 5.79% | 4.44% | 9.87%
COc1cc2c(cc1Nc1nc(Nc3cccc(F)c3C(N)=O)c3cc[nH]c3n1)N(C(=O)CN1CCN(C(C)C)CC1)CC2 | 1.21% | -0.45% | -0.67% | 6.72% | 10.1% | 2.84% | 4.05% | 5.51% | 1.47% | 3.12%
CNC(=O)c1ncccc1Nc1nc(Nc2cc3c(cc2OC)CCCN3C(=O)CN(C)C)nc2[nH]ccc12 | -0.03% | -0.11% | -1.01% | 6.76% | 22.8% | 12.9% | 7.49% | 2.85% | -0.65% | 5.04%
Nc1ncnc2occ(-c3ccc(NC(=O)Nc4cc(C(F)(F)F)ccc4F)cc3)c12 | -0.65% and 1.59% | -1.33% and 0% | 11.6% and 0% | 2.39% and -3.9% | 6.35% and 0.16% | 5.79% and 7.04% | 6.73% and 11.3% | 1.45% and -2.16% | 2.13% and 1.62% | 1.57% and 0.44%
